The source of these data is the antibiotic and cytotoxicity screens of Wong et al. (2023).

SMILES strings stand for the structures. Screen size: about 39,000 compounds; about 3,300 (8.5%) were called active. Many of the other results were omitted from the sample, so actives are more common in it than they were.

This test concerns HepG2. In words: cytotoxicity call (relative viability < 0.9). The conditions noted are these: 10 µM.
In the case of `C[C@H]1CN([C@@H](C)CO)C(=O)Cc2cc(NC(=O)NC3CCCCC3)ccc2O[C@@H]1CN(C)Cc1ccc(C(=O)Nc2ccccc2N)cc1`, the cytotoxicity call was “inactive”.
With `O=C(C[C@H]1C=C[C@H](NC(=O)c2ccc3c(c2)OCO3)[C@H](CO)O1)NCc1ccc(Oc2ccccc2)cc1` the entry was “inactive”; with `C[C@H](CO)N1C[C@H](C)[C@@H](CN(C)Cc2ccc(C(=O)Nc3ccccc3N)cc2)Oc2c(NC(=O)Nc3ccc(C(F)(F)F)cc3)cccc2C1=O`, “inactive”; with `Cc1noc(C)c1S(=O)(=O)N(C)C[C@H]1Oc2ccc(NS(=O)(=O)c3ccc(F)cc3)cc2CC(=O)N([C@@H](C)CO)C[C@@H]1C`, “inactive”.
With `C[C@H]1CN([C@@H](C)CO)C(=O)c2cc(NS(C)(=O)=O)ccc2O[C@@H]1CN(C)C(=O)Nc1ccc(C(F)(F)F)cc1` the entry was “inactive”; with `C[C@@H]1CCCCO[C@@H](CN(C)C(=O)C2CCCCC2)[C@H](C)CN([C@@H](C)CO)C(=O)c2cc(NS(=O)(=O)c3ccccc3)ccc2O1`, “active”.
With `C[C@H](CO)N1C[C@H](C)[C@H](CN(C)Cc2ccc(Cl)c(Cl)c2)Oc2ccc(NS(=O)(=O)c3ccc(Cl)cc3)cc2C1=O` the entry was “active”; with `O=C(Cc1ccccc1)NCCN1CCOCC1`, “inactive”.
`C[C@@H]1CCCCO[C@@H](CN(C)C(=O)c2ccccc2)[C@H](C)CN([C@H](C)CO)C(=O)c2cc(NC(=O)c3ccccc3)ccc2O1`: the cytotoxicity call was “inactive”.
For `C[C@H]1CCCCO[C@@H](CN(C)C(=O)Nc2ccc(C(F)(F)F)cc2)[C@@H](C)CN([C@@H](C)CO)C(=O)c2cc(NC(=O)Nc3ccccc3)ccc2O1`, the cytotoxicity call was “inactive”.
With `C[C@@H]1CN([C@H](C)CO)C(=O)c2cccc(NC(=O)c3cnccn3)c2O[C@H]1CN(C)C(=O)Nc1ccc2c(c1)OCO2` the entry was “inactive”; with `CCc1c(C)[nH]c(N2CCOCC2)nc1=O`, “inactive”; with `O=C(c1ccccc1F)N1c2ccccc2Sc2ccccc21`, “inactive”.
Next, `Cn1cnc(S(=O)(=O)N[C@@H]2C=C[C@@H](CC(=O)NCC3CC3)O[C@H]2CO)c1`: “inactive”.
For the molecule `C[C@@H]1CCCCO[C@@H](CN(C)C(=O)Nc2ccccc2)[C@H](C)CN([C@H](C)CO)C(=O)c2cc(NS(=O)(=O)c3ccc(F)cc3)ccc2O1`, the cytotoxicity call was “active”.
For `C[C@H](CO)N1C[C@H](C)[C@@H](CN(C)C(=O)Nc2ccccc2C(F)(F)F)OCc2ccccc2-c2c(n(C)c3ccccc23)C1=O`, the cytotoxicity call was “active”.
With `COc1ncc(-c2ccc3c(Nc4cc(Oc5cc(F)cc(F)c5)cc(C(=O)O)c4)c(S(=O)(=O)NC4CC4)cnc3c2)c(OC)n1` the entry was “inactive”; with `C[C@H]1CN([C@@H](C)CO)C(=O)c2cc(NS(=O)(=O)c3cn(C)cn3)ccc2O[C@@H]1CN(C)CC1CCCCC1`, “inactive”; with `C[C@H]1CN([C@@H](C)CO)C(=O)c2cccc(NC(=O)NC3CCCCC3)c2O[C@H]1CN(C)S(=O)(=O)c1cn(C)cn1`, “inactive”.
As for `COc1ccc(S(=O)(=O)N(C)C[C@@H]2Oc3ccc(NC(=O)Nc4cccc5ccccc45)cc3C(=O)N([C@@H](C)CO)C[C@H]2C)cc1`, the cytotoxicity call is “inactive”.
With `C[C@@H]1CCCCO[C@H](CN(C)C(=O)Cc2ccccc2)[C@@H](C)CN([C@@H](C)CO)C(=O)c2cc(NC(=O)Nc3ccc(F)cc3)ccc2O1` the entry was “inactive”; with `c1ccc(-c2cc(-c3ccccc3)n(-c3ccccc3)n2)cc1`, “inactive”; with `COc1ccc(C#Cc2ccc3c(c2)O[C@@H](CN(C)C(=O)CN2CCOCC2)[C@H](C)CN([C@H](C)CO)S3(=O)=O)cc1`, “inactive”.
Next, `C[C@@H]1CN([C@@H](C)CO)C(=O)c2cc(NC(=O)Nc3cccc4ccccc34)ccc2O[C@@H](C)CCCCO[C@@H]1CN(C)Cc1ccc2c(c1)OCO2`: “inactive”; `O=C(Nc1cc(C(F)(F)F)cc(C(F)(F)F)c1)Nc1cnn(-c2ccc([N+](=O)[O-])cc2)c1C(F)(F)F`: “active”.
With `O=C(C[C@H]1C=C[C@H](NC(=O)CN2CCOCC2)[C@@H](CO)O1)NCc1cccc(F)c1` the entry was “inactive”; with `C[C@H](CO)N1C[C@H](C)[C@@H](CN(C)C(=O)Nc2ccccc2)OCCCC[C@H](C)Oc2ccc(NC(=O)Nc3ccc(C(F)(F)F)cc3)cc2C1=O`, “inactive”; with `O=C1CCOCCN1`, “inactive”.
`COc1ccc([C@@H]2CC=CC[C@H](C)Oc3ccccc3C(=O)N(C)[C@@H](Cc3ccccc3)C(=O)N2)c(OC)c1`: the cytotoxicity call is “inactive”.
Next, `COc1cc2nc(N3CCN(C(=O)c4ccco4)CC3)nc(N)c2cc1OC.Cl`: “active”.
